Assay outcomes from PubChem.
Sampled rows, rich in hits. Any-hit rate of the full collection: about 0.54%.
Mtb RmlCD inh = M. tuberculosis RmlC/RmlD inhibition | 160,000 tested, 0.03% active | P9WH09+P9WH11 | inhibition, % at 3.6 µM | RmlC+RmlD coupled enzyme assay, percent inhibition; primary screen in compound mixtures; in the data active means inhibition mostly above about 34%, no sharp cut-off
Target sequence (P9WH09 whole entry, looked up): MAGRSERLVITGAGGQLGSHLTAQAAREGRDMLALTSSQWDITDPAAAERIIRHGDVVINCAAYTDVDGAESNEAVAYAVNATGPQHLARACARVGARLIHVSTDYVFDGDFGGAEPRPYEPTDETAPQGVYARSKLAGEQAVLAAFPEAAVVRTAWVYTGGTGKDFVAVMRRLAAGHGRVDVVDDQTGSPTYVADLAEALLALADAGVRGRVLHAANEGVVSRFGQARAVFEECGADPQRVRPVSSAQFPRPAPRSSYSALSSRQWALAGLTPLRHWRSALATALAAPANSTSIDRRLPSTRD
Target sequence (P9WH11 whole entry, looked up): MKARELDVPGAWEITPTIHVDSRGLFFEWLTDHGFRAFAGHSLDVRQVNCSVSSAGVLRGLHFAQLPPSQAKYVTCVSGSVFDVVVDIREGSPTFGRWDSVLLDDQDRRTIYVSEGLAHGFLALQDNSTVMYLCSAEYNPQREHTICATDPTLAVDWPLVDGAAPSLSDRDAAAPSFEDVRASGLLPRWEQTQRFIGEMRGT
VHR inh abs = inhibitors of human VHR1 phosphatase (DUSP3). P51452. recombinant VHR phosphatase, pNPP absorbance. inhibition, % at 13.3 µM. 290,000 tested, 0.52% active. AID 1654; in the data active means inhibition above about 50%
Starred values were filed as active, the others as inactive; · = no result shown.

SMILES	Mtb RmlCD inh	VHR inh abs
CCSc1ccccc1C(=O)NCCCn1ccnc1	12	24
Cc1ccc(S(=O)(=O)N2CCc3ccccc3C2)cc1	·	52*
COc1ccc(/C=N/Nc2nc(-c3ccc(C)cc3)c(NC(C)=O)s2)cc1OC	5	0
CC1CCN(CC(=O)Nc2ccc(Br)cc2[N+](=O)[O-])CC1	·	19
CCOc1ccc(N(CC(=O)Nc2ccccc2OC)S(C)(=O)=O)cc1	·	-7
C=CCNC(=O)N1CCC(n2nccc2NC(=O)CCCc2ccccc2)CC1	·	56*
COc1ccc(C(=O)N/C(=C\c2cccc3ccccc23)C(=O)N2CCN(C)CC2)cc1OC	-14	6
Cc1cc(C(=O)Nc2ccc(F)cc2C)n(-c2ccccc2)n1	-5	12
CCC1Oc2ccc(C)cc2N(CC(=O)NCCCN2CCCCC2C)C1=O (stereo not drawn)	·	58*
O=C(Nc1cccc(F)c1)C1CCCN(S(=O)(=O)c2cnc[nH]2)C1 (stereo not drawn)	·	23
O=C(N/N=C/c1cc([N+](=O)[O-])ccc1N1CCNCC1)c1ccc([N+](=O)[O-])cc1	2	52*
CC(C)(C)c1ccc(C(=O)N/N=C/c2cccc(Cl)c2)cc1	6	-2
O=C(O)CCC(=O)N1N=C(c2ccc(Br)cc2)CC1c1ccc(Br)cc1 (stereo not drawn)	·	56*
CCNC(=O)NC1(C(=O)Nc2ccc3c(c2)OCCO3)CCCCC1	40	-2
Cc1cc(-c2nn(-c3ccccc3F)cc2CN2CCCC(CO)C2)c(C)s1 (stereo not drawn)	-11	13
COc1cccc(/C=C2\SC(=O)N(CC(=O)NC3CCS(=O)(=O)C3)C2=O)c1 (stereo not drawn)	·	60*
Nc1nc(CN2CCN(Cc3ccccc3)CC2)nc(N2CCCc3ccccc32)n1	9	54*
O=C(N/N=C1\CCCc2ccccc21)c1cccc(Br)c1	16	8
CCCC(C)NC(=O)c1sc2nc3n(c(=O)c2c1C)CCC3 (stereo not drawn)	-14	54*
COc1cc2[nH]c(=S)n(Cc3ccc(C)cc3)c(=O)c2cc1OC	7	12
COc1ccc(NC(=O)c2ccccc2[N+](=O)[O-])cc1	8	55*
Oc1ccc(C=Nc2ccc(N3CCOCC3)cc2)c(O)c1	·	10
Cc1ccc(C2NC(=O)c3c(sc(C)c3C)N2)c(O)c1 (stereo not drawn)	·	51*
COC(=O)C1CCN(c2ccc(C(N)=O)cc2[N+](=O)[O-])CC1	-10	-4
CC(=O)N1c2ccc(S(=O)(=O)N3CCC(C(=O)NC(C)c4ccccc4)CC3)cc2CC1C (stereo not drawn)	·	2
SMILES	Mtb RmlCD inh	VHR inh abs
COc1ccc(N(CC(=O)Nc2cccc(C(F)(F)F)c2)S(=O)(=O)c2c(C)[nH]c(=O)[nH]c2=O)cc1	·	-4
Cc1cnc(CNC(=O)C2CCC(=O)N(CCc3ccc(Cl)cc3)C2)cn1 (stereo not drawn)	·	-9
CSc1nc2ccccc2n1CC(=O)Nc1ccccc1	1	27
Cc1c(Cl)cccc1-c1ccc(CNCc2ccccn2)o1	·	15
Cc1ccc(-c2nn3c(C)nnc3c3ccccc23)cc1S(=O)(=O)NCCN1CCOCC1	7	52*
O=C(CN(Cc1ccc(F)cc1)C(=O)CNS(=O)(=O)c1ccccc1)NCC1CCCO1 (stereo not drawn)	·	23
Cc1ccc(-c2c(C)sc3nc[nH]c(=O)c23)cc1C	·	53*
CCc1cc(CNC(=O)c2ccc(OC)c(OC3CCN(C(C)C)CC3)c2)on1	·	57*
O=C(Nc1ccccc1-c1nc2ccccc2[nH]1)c1ccc(S(=O)(=O)N2CCCCC2)cc1	104	50*
CCC1=Nc2cc(C(=O)NCCCN3CCOCC3)ccc2Sc2ccccc21	·	11
Cc1ccc(C(=O)Sc2cccccc2=O)cc1	·	5
O=[N+]([O-])c1cccc(/C=N/N=C\c2ccccc2)c1	·	60*
COc1ccc(N2CCN(C3CCCN(S(=O)(=O)c4ccccc4)C3)CC2)cc1 (stereo not drawn)	·	6
COc1cccc(/C=C2\SC(=O)N(CCC(=O)NC3CCS(=O)(=O)C3)C2=O)c1 (stereo not drawn)	·	15
COc1ccc(NC(=S)N2CCN(S(=O)(=O)c3ccc(OC)cc3)CC2)cc1	·	19
Cc1cccc(-n2c(=O)c3ccccc3n3c(=S)[nH]nc23)c1C	·	16
Cc1cccc(C2Nc3ccccc3C(=O)N2c2ccc(F)cc2)n1 (stereo not drawn)	·	-9
CCC1CCCCN1CCCNC(=O)CCC(=O)N1CC(C)Oc2ccccc21 (stereo not drawn)	·	53*
COCC(=O)N1CCC(n2nccc2NC(=O)CCOc2ccccc2)CC1	·	56*
O=C(N/N=C/c1cccnc1)/C(=C\c1cccs1)NC(=O)c1ccccc1	-3	1
CCN(CC)Cc1c(C(=O)N/N=C/c2cccs2)nnn1-c1nonc1N	·	-52
COCCCNC(=O)/C(C#N)=C/c1cccc(NC(=O)c2ccccc2Cl)c1	-9	42
CC(C)OCC1Cn2c(nc3c2c(=O)n(C)c(=O)n3C)O1 (stereo not drawn)	5	12
O=C1CSC(c2ccc([N+](=O)[O-])cc2)N1c1ccc(O)cc1 (stereo not drawn)	·	57*
O=S(=O)(Nc1nccs1)c1ccc(F)cc1	-4	0
SMILES	Mtb RmlCD inh	VHR inh abs
CCOC(=O)c1sc(NNC(=O)c2ccc(C)cc2)nc1C	·	-3
CCOc1ccc(S(=O)(=O)NCCc2cn3ccccc3n2)cc1	·	26
Cc1ccc2nc(SCc3nc4c(cnn4-c4ccccc4)c(=O)[nH]3)[nH]c2c1	15	24
CCN(CC)c1ccc2c(c1)CCCN2	·	22
CCc1ccc2[nH]c(=O)c(CN(CCCN3CCOCC3)C(=O)Nc3ccc(Cl)cc3)cc2c1	9	53*
COC(=O)c1ccccc1S(=O)(=O)NNC(=O)Nc1ccccc1	·	27
CN1CCN(C(c2ccc(Br)cc2)c2cc(Cl)c3cccnc3c2O)CC1 (stereo not drawn)	·	16
Cc1ccc(S(=O)(=O)NCC2CCC(C(=O)N3CCN(C)CC3)CC2)cc1 (stereo not drawn)	·	17
COc1ccc(OC)c(-c2cc(C(=O)Nc3ccc(F)cc3F)no2)c1	-2	50
O=[N+]([O-])c1ccc(Nc2cccc(F)c2)nc1	-13	7
CN(C(=O)Nc1ccccc1)C1CCCc2ccccc21 (stereo not drawn)	·	-35
COc1ccc(C(=O)Nc2ccc(C(=O)O)cc2NC(=O)c2ccc(OC)cc2)cc1	·	-9
O=C(O)/C=C\C(=O)Nc1ccc(N2CCN(c3ccc(Cl)cc3)CC2)cc1	-2	11
CCOC(=O)C1(CCc2ccccc2)CCN(C(=O)CN2CCOC2=O)CC1	·	12
CCN1CCC(C(=O)NC2CCCC2)(N(Cc2cccs2)C(=O)Cn2nnc3ccccc32)CC1	·	8
CN1C(=O)C(Cc2cnc[nH]2)NC1=S (stereo not drawn)	·	24
COc1ccc(-c2ccnc3c(C#N)cnn23)cc1	44*	2
O=C(Nc1cccc([N+](=O)[O-])c1)C1CC(=O)N(Cc2ccccc2)C1 (stereo not drawn)	-4	8
CC(/C=N/NC(=O)Cc1cccs1)=C\c1ccco1	·	21
O=C(c1ccc(OC2CCN(CCc3ccccc3)CC2)cc1)N1CCCCC1CCCO (stereo not drawn)	·	50*
CSc1nc2ccc3nc(NC(=O)c4cccs4)sc3c2s1	-10	28
Cc1ccccc1Cc1c(C)nc2nc(SCC(=O)NCCCN3CCCCC3)nn2c1C	·	58*
CN(c1cccc(Cl)c1)S(=O)(=O)c1cccc(C(=O)Nc2nc3ccccc3[nH]2)c1	-8	51*
